High-throughput results from PubChem BioAssay.
Hits are enriched below; roughly 5.7% of the tested compounds scored in any of these assays.
AHR activator = activators of human aryl hydrocarbon receptor | 320,000 compounds, 2.5% hits | P35869 | AID 2796 | activation, % at 5 µM | AHR-responsive luciferase reporter cells, luminescence; in the data active means activation above about 47%;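 further: 0% = vehicle wells and 100% = reference agonist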
hgDAF12 agonist = agonists of H. glycines DAF-12 nuclear receptor; HEK293 GAL4-hgDAF12 UAS-luciferase reporter, agonist luminescence; normalized to butyrate control; activation, % at 6.8 µM; 370,000 compounds, 1.8% hits; AID 687014;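 active means activation above a cutoff set at the mean of all screened compounds plus 3 SD, cut at about 10% in these data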;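 further: 0% = DMSO wells and 100% = sodium butyrate wells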
DAX1 inh-1 = inhibitors of human orphan nuclear receptor DAX1 (NR0B1) | 340,000 compounds, 0.99% hits | inhibition, % at 6.75 µM | HEK293 Gal4-DAX1 luciferase reporter, luminescence | AID 504766 | P51843;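 active means inhibition above the mean over all tested compounds plus 3 SD, cut at about 4.2% in these data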;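 further: 0% = DAX1-transfected cells with DMSO and 100% = empty-vector control cells with DMSO; inhibition shows as a rise in luminescence from relieved DAX1 repression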
Target sequence (P51843 207-470 limits assumed): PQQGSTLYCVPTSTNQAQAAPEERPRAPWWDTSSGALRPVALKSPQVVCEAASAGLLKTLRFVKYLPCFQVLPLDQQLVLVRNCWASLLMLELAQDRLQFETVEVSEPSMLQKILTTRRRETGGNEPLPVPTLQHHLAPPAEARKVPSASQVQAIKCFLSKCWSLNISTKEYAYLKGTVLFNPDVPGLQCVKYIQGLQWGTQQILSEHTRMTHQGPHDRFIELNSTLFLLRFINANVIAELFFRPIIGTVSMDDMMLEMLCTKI
hcDAF12 agonist = activates DAF-12 receptor from parasite H. contortus; HEK293 hcDAF-12 lit1-tk-luc reporter, luminescence; 0% DMSO, 100% Δ7-dafachronic acid; activation, % at 6.8 µM; 370,000 compounds, 1.4% hits;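 active means activation above the mean of all tested compounds plus 3 SD, cut at about 5.5% in these data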;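 further: 100% = response to 3 µM Δ7-dafachronic acid high control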
ssDAF-12 act = activators of S. stercoralis DAF-12 nuclear receptor; activation, % at 6.8 µM; AID 652126; 370,000 compounds, 1% hits; HEK293 ssDAF-12/GRIP1 lit1-tk-luc reporter, luminescence; % of 3 µM dafachronic acid response;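 active means activation above the mean over all tested compounds plus 3 SD, cut at about 0.9% in these data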;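 further: 0% = DMSO-only wells and 100% = 3 µM delta7-dafachronic acid wells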
DAX1 inh-2 = inhibitors of DAX1 repression of SF-1 activated StAR promoter; inhibition, % at 6.8 µM; AID 652010; 370,000 compounds, 1.1% hits; HEK293T StAR-luciferase reporter, SF-1/DAX-1 repression relief;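 active means inhibition above the mean over all tested compounds plus 3 SD, cut at about 3.6% in these data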;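 further: 0% = DAX-1 cells with DMSO and 100% = cells lacking DAX-1 with DMSO; higher inhibition means more luminescence from relief of DAX-1 repression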
* hit, by the source's call; · = not tested or not shown.

SMILES | AHR activator | hgDAF12 agonist | DAX1 inh-1 | hcDAF12 agonist | ssDAF-12 act | DAX1 inh-2
COc1ccc(N(CC(=O)Nc2ccc3c(c2)OCO3)S(=O)(=O)c2ccc(F)cc2)cc1 | 67* | 3 | 0 | 1 | 0 | 1
C=CC[C@]1(O)C(=O)N(c2ccccc2)c2ccccc21 | · | 1 | · | -2 | -1 | 1
CCOC(=O)C1(Cc2cccc(OC)c2)CCCN(C(=O)CNC(C)=O)C1 (stereo not drawn) | 2 | 13* | 2 | 3 | 0 | 1
COc1ccc2c(=O)c(Oc3ccc(C(=O)O)cc3)c(C(F)(F)F)oc2c1 | -5 | 10 | -2 | 3 | 0.9* | 4.2*
Oc1ccccc1-c1cc(C(F)(F)C(F)F)[nH]n1 | 1 | 2 | 0 | -1 | -2 | 0
Cc1cc(C)n2nc(S(=O)(=O)N(CC(C)C)CC(C)C)nc2n1 | -2 | 0 | 1 | -1 | 1.0* | 1
Cc1cccc(NC(=O)CCc2c(C)nn(-c3ccc(N4CCOCC4)nn3)c2C)c1 | 6 | 3 | -1 | 1 | -1 | 0
O=C(O)c1cc(-c2ccc3c(c2)OCCO3)n[nH]1 | 0 | 5 | 0 | -1 | -1 | 1
CC1(C)CC(NC(=O)c2ccc(Cl)cc2)CC(C)(C)N1 | 1 | 0 | 3 | -2 | 0 | 0
O=C(CN1CCOCC1)Nc1ccc([N+](=O)[O-])cc1Br | -1 | 0 | 2 | 1 | 1.3* | -1
CN1CCN(c2ccncc2S(=O)(=O)N2CCCCC2)CC1 | -2 | 1 | 4.9* | 0 | -1 | 0
COC(=O)c1c(NC(=O)c2cccnc2)sc(C)c1C | 71* | · | 0 | · | · | ·
O=Nc1c(-c2ccccc2)cc2ccccn12 | 11 | 3 | 6.6* | -2 | -1 | -1
O=C(OCC(=O)N(C1CCCCC1)C1CCCCC1)c1ccc(Cl)nc1 | 14 | 2 | 0 | 2 | 0 | -1
COc1ccc(C(=O)Nc2ccc3ccccc3c2)cc1 | -8 | 10 | -6 | 5.8* | 1 | 3
CCOc1ccc(/C=N/NS(=O)(=O)c2ccc(C)cc2)cc1OC | · | -2 | 1 | -2 | 0 | 0
CN1CCN(C(=S)Nc2cc([N+](=O)[O-])ccc2Cl)CC1 | 0 | 3 | 5.3* | 0 | -1 | 0
CCN(CC)CCCn1c2c(c(SCC(=O)Nc3cc(C)cc(C)c3)nc1=O)CCC2 | · | -1 | 0 | 0 | -1 | 4.4*
COc1ccccc1C(=O)N1CCCC1(C#N)c1ccccc1 (stereo not drawn) | 1 | 0 | 1 | 0 | -1 | 0
O=C(CC(=O)c1ccccc1)Nc1ccccc1 | 1 | 6 | 4.5* | 2 | 0 | 1
Cc1ccc(C2=CCN(C)C(=O)N2c2ccc(Br)cc2)cc1 | · | 9 | · | 1 | -1 | 0
O=C(Nc1ccc(Cl)cn1)Nc1ccccc1F | 39 | 8 | 6.9* | 1 | 1.6* | 0
COc1ccc(C(=O)NCc2nnc(SCC(=O)N3CCC(C)CC3)o2)cc1 | 1 | 3 | 0 | 0 | -1 | 0
CCC1CCCCN1C(=O)CSc1nnc2nc(C)cc(C)n12 (stereo not drawn) | 1 | 1 | 0 | 0 | -2 | 4.0*
O=C(NCC(c1ccccc1)c1ccccc1)[C@H](Cc1ccccc1)NC1(C(=O)NC2CCCCC2)CCC1 | · | 2 | · | 1 | -1 | ·
SMILES | AHR activator | hgDAF12 agonist | DAX1 inh-1 | hcDAF12 agonist | ssDAF-12 act | DAX1 inh-2
CCn1nccc1C(=O)Nc1nccs1 | 9 | 2 | 1 | 3 | -1 | 0
Nc1ncnc2c1ncn2C1C=C(CO)C(O)C1O (stereo not drawn) | · | · | 7.6* | · | · | ·
COc1ccc(C(=O)Nc2cccc(C)c2)cc1 | 0 | 11* | 0 | 3 | 0 | 4.0*
O=C(NN1C(=O)c2cc(Br)ccc2NC1c1cc(Br)cc(Br)c1O)c1ccncc1 (stereo not drawn) | 56* | -4 | 0 | -2 | -1 | 0
Cc1nc(-c2ccccc2)nc2[nH]c(-c3ccccc3)cc(=O)c12 | 69* | -1 | -1 | 0 | -1 | 0
Cc1ccc2oc(=O)c3cc(C(=O)N4CCN(C)CC4)sc3c2c1 | 5 | 0 | -1 | 1 | 0 | 0
COC(=O)c1ccc(NN=Nc2ccc(C)cc2)cc1 | 9 | 11* | -2 | 6.0* | 1 | 3
